Laboratory results reported in the supplement of paper PMC4709259.
Counter-ions that a name gives are not always drawn. ± gives the standard deviation.

Columns and labels:
Jurkat [1] = experiment: mean cell size (FSC-A) relative to DMSO control (fraction of control); higher = larger cells; conditions: 48 h
Summary of the method: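 Jurkat cells at 600 cells/µl were incubated for 1 h and then treated for 48h with the Enzo Screen-Well FDA Approved Drug Library v2.0 at 25µM, with DMSO at 0.9% (v/v) final. Compounds that reduced counts below 20% of controls were retested in 10-fold dilutions down to 25nM. Cell count and mean cell size, taken as forward scatter area, were measured by flow cytometry relative to solvent-only controls. Each plate carried 6-12 controls, and values are means of 3 biological replicates.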

Jurkat [2] = experiment: cell count relative to DMSO control (fraction of control); higher = more cells (less growth inhibition); conditions: 48 h

| Structure (SMILES) | mean cell size (Jurkat [1]) | cell count (Jurkat [2]) |
| --- | --- | --- |
| Cc1oncc1C(=O)Nc1ccc(C(F)(F)F)cc1 [Leflunomide] (concentration: 25 µM) | 1.07 ± 0.025 | 0.606 ± 0.038 |
| O=C1NC(c2ccccc2)(c2ccccc2)C(=O)N1COP(=O)(O)O [Fosphenytoin·Na Pentahydrate] (concentration: 25 µM) | 0.887 ± 0.058 | 0.498 ± 0.074 |
| Cc1cn([C@H]2C=C[C@@H](CO)O2)c(=O)[nH]c1=O [Stavudine] (concentration: 25 µM) | 1.04 ± 0.06 | 0.764 ± 0.071 |
| CSc1ccc2c(c1)N(CCC1CCCCN1C)c1ccccc1S2 (stereo not drawn) [Thioridazine·HCl] (concentration: 2.5 µM) | 1.08 ± 0.014 | 0.646 ± 0.18 |
| C[C@H]1COc2c(N3CCN(C)CC3)c(F)cc3c(=O)c(C(=O)O)cn1c23 [Levofloxacin·HCl] (concentration: 25 µM) | 0.936 ± 0.022 | 0.904 ± 0.066 |
| C[C@H]1O[C@H](O[C@H]2[C@H](O)[C@@H](O)[C@@H](O[C@@H]([C@H](O)[C@@H](O)C=O)[C@H](O)CO)O[C@@H]2CO)[C@H](O)[C@@H](O)[C@@H]1N[C@H]1C=C(CO)[C@@H](O)[C@H](O)[C@H]1O [Acarbose] (concentration: 25 µM) | 1.04 ± 0.047 | 0.877 ± 0.15 |
| CCC1(C)CC(=O)NC1=O (stereo not drawn) [Ethosuximide] (concentration: 25 µM) | 1.05 ± 0.025 | 1.08 ± 0.074 |
| COc1ccc(Cl)cc1C(=O)NCCc1ccc(S(=O)(=O)NC(=O)NC2CCCCC2)cc1 [Glyburide] (concentration: 25 µM) | 1.02 ± 0.051 | 0.806 ± 0.047 |
| O=C(O)CCc1nc(-c2ccccc2)c(-c2ccccc2)o1 [Oxaprozin] (concentration: 2.5 µM) | 0.966 ± 0.014 | 1.03 ± 0.013 |
| CC(=O)[C@]1(O)Cc2c(O)c3c(c(O)c2[C@@H](O[C@H]2C[C@H](N)[C@H](O)[C@H](C)O2)C1)C(=O)c1ccccc1C3=O [Idarubicin·HCl] (concentration: 25 nM) | 1.01 ± 0.047 | 0.622 ± 0.11 |
| CC(=O)OCC(=O)[C@@]1(O)CC[C@H]2[C@@H]3CCC4=CC(=O)CC[C@]4(C)[C@H]3[C@@H](O)C[C@@]21C [Hydrocortisone Acetate] (concentration: 25 µM) | 0.959 ± 0.045 | 0.716 ± 0.12 |
| CCCCCCCN(CC)CCCC(O)c1ccc(NS(C)(=O)=O)cc1 (stereo not drawn) [Ibutilide Fumarate] (concentration: 25 µM) | 0.936 ± 0.027 | 0.903 ± 0.047 |
| CC(C)c1nc(N(C)S(C)(=O)=O)nc(-c2ccc(F)cc2)c1/C=C/[C@@H](O)C[C@@H](O)CC(=O)O [Rosuvastatin Calcium] (concentration: 25 µM) | 1.19 ± 0.041 | 0.689 ± 0.065 |
| CC(C(=O)O)c1ccc(-c2ccccc2)c(F)c1 (stereo not drawn) [Flurbiprofen] (concentration: 25 µM) | 0.974 ± 0.032 | 0.881 ± 0.083 |
| C=C1/C(=C\C=C2/CCC[C@]3(C)[C@@H]([C@H](C)/C=C/[C@@H](O)C4CC4)CC[C@@H]23)C[C@@H](O)C[C@@H]1O [Calcipotriene] (concentration: 25 µM) | 0.933 ± 0.064 | 0.654 ± 0.08 |
| NC(=O)c1ncn([C@@H]2O[C@H](CO)[C@@H](O)[C@H]2O)n1 [Ribavirin] (concentration: 25 µM) | 0.9983 ± 0.0034 | 0.625 ± 0.077 |
| CCCC(CCC)C(=O)O [Valproate·Na] (concentration: 25 µM) | 0.999 ± 0.025 | 1.01 ± 0.096 |
| CC(C)(C)C(=O)OCOP(=O)(COCCn1cnc2c(N)ncnc21)OCOC(=O)C(C)(C)C [Adefovir Dipivoxil] (concentration: 25 µM) | 1.3 ± 0.043 | 0.23 ± 0.019 |
| Nc1c2c(nc3ccccc13)CCCC2 [Tacrine·HCl] (concentration: 25 µM) | 0.9808 ± 0.0065 | 0.854 ± 0.017 |
| O=C(O)COCCN1CCN([C@H](c2ccccc2)c2ccc(Cl)cc2)CC1 [Levocetirizine Dihydrochloride] (concentration: 25 µM) | 0.961 ± 0.039 | 0.91 ± 0.068 |
| C1N2CN3CN1CN(C2)C3 [Methenamine Hippurate] (concentration: 25 µM) | 1.03 ± 0.063 | 0.89 ± 0.1 |
| C[N+]1(C)[C@@H]2CC[C@H]1C[C@@H](OC(=O)C(O)c1ccccc1)C2 (stereo partly drawn) [Homatropine Methylbromide] (concentration: 25 µM) | 0.9418 ± 0.0067 | 0.565 ± 0.018 |
| CN(C)C(=N)NC(=N)N [Metformin·HCl] (concentration: 25 µM) | 0.954 ± 0.067 | 0.66 ± 0.18 |
| CC(=O)c1ccc(S(=O)(=O)NC(=O)NC2CCCCC2)cc1 [Acetohexamide] (concentration: 25 µM) | 1.02 ± 0.063 | 0.723 ± 0.068 |
